HT1080-NT tox – kills 2HG-producing HT-1080-NT fibrosarcoma cells; Potency, µM (titrated, usually from 46.1 µM), for inactives: top-dose activity, negative = less viability, hits mostly cytotoxic; HT-1080-NT fibrosarcoma viability, CellTiter-Glo ATP luminescence, 48 h; 1.6% of 360,000 active; AID 686970;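 also: NT is the 2HG producing partner of a matched IDH1 knockdown line; 0% = DMSO-treated cells and -100% = media-only wells without cells; nearly all actives have a fitted effect of over 55% in size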
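Toxicity toward the 2HG-producing NT line was scored as %Activity, normalised to DMSO and no-cell wells, from CellTiter-Glo luminescence after 48 hours' treatment.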
HT1080 IDH1KD tx – toxicity to HT-1080 IDH1 knockdown cells (counter line) | HT-1080 IDH1 knockdown viability, ATP luminescence, 48 h | Potency, µM (highest dose often 46.1 µM), for inactives: at the highest dose activity, negative = toxicity, hits mostly cytotoxic | 2% of 360,000 active | AID 686971;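 also: 0% = DMSO wells and -100% = cell-free medium wells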
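In this qHTS, HT-1080 cells depleted of IDH1 are exposed for 48 h at 37 °C to compound titrations. Toxicity is scored from CellTiter-Glo luminescence, with DMSO as full viability and medium alone as none.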
KB-V1 cytotox – KB-V1 MDR subline cytotoxicity; KB-V1 MDR cells viability, CellTiter-Glo, 72 h; Potency, µM (top dose mostly 46.1 µM), usual class: cytotoxic; 3.4% of 400,000 active; AID 1347076; also: % is scaled to controls: 0 for no effect and ±100 for the full control effect; nearly all actives have a fitted effect of over 60% in size
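Drug-selected KB-V1 cells, grown in DMEM lacking phenol red with 10% FBS, receive compound titrations; after three days at 37 degrees C, surviving cell ATP is quantified by CellTiter-Glo luminescence and responses normalized and curve-fitted.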
KB-3-1 tox – kills parental KB-3-1 adenocarcinoma cells; KB-3-1 viability, CellTiter-Glo ATP luminescence, 72 h; Potency, µM (doses to about 46.1 µM), actives largely listed as cytotoxic; 1.4% of 400,000 active; AID 1347075; also: % is scaled to controls: 0 for no effect and ±100 for the full control effect; nearly all actives have a fitted effect of over 60% in size
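Multi-concentration cytotoxicity screen in KB-3-1 cells grown in DMEM lacking phenol red with 10% FBS. After 72 h at 37 °C with compound, ATP-dependent luminescence was recorded.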
SW480 rereplic – DNA re-replication induction in SW480 cells; SW480 DNA re-replication, Hoechst DNA content imaging, 48 h; Potency, µM (highest dose often 46.1 µM), for the others: top-dose re-replication activation, most hits filed as activators; 1.8% of 340,000 active; AID 624297; also: % of control where 0% means no effect; nearly all actives have a fitted effect of over 55% in size
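Readout is total intensity of Hoechst-stained nuclei, excited at 405 nm and collected at 500-530 nm. Compound treatment lasted 48 hr at 37 C in 5% CO2 before staining.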
MCF10A rerep – DNA re-replication induction in MCF 10a cells; MCF 10A DNA re-replication, Hoechst nuclear intensity, 48 h; Potency, µM (titrated, usually from 46.1 µM), without a hit: top-dose activity, positive = re-replication, hits mostly activators; 2.9% of 350,000 active; AID 624296; also: % of control where 0% means no effect; nearly all actives have a fitted effect of over 50% in size
* marks the source's active call; other numbers are inactive results; i = inactive; ? = inconclusive; / = no result shown; [ ] = remark or other dose. In the library only some 8% were active in any assay of this set; here they are far more common. Calls follow the shape of the dose curve; as a rule, active = well fitted curve in the direction sought with a large enough effect; inconclusive = small, poorly fitted or top-dose-only effect, or another doubt; inactive = no such curve, though single readings can be large; an effect the other way counts as inactive or inconclusive. Potency is read from the fitted curve at half-maximal effect.

SMILES | HT1080-NT tox | HT1080 IDH1KD tx | KB-V1 cytotox | KB-3-1 tox | SW480 rereplic | MCF10A rerep
Fc1ccc(C(c2ccc(F)cc2)N2CCN(CC=Cc3ccccc3)CC2)cc1 | / | / | / | / | 11% | ?
O=C(NCCCn1ccnc1)c1ccc(N2CCCCCC2)c([N+](=O)[O-])c1 | 23µM* | 5.8µM* | i | i | ? | ?
CCCN(CC(=O)Nc1ccc(Cl)cc1Cl)C(=O)/C=C/c1ccco1 | ? | ? | ? | ? | -4% | 9.2µM*
COc1ccc(C2Nc3ccccc3C(=O)N2c2ccc(F)cc2)cc1CSc1ccccn1 (centres undefined) | -4% | 1% | i | i | 2% | ?
COc1cc2c(cc1OC)C(=O)N1[C@H]3c4cc(Cl)ccc4OC[C@@H]3[C@H](c3ccccc3)[C@]1(C)C(=O)N2 | -11% | ? | ? | ? | ? | 9.2µM*
Cc1cccc(-n2cnc(C(=O)NNC(=S)Nc3ccc(Cl)cc3)c2)n1 | -22% | -23% | i | 13µM* | ? | 15%
CCc1nnc(NC(=O)CSc2nnc(C)n2-c2ccc(C)cc2)s1 | 8% | 5% | 21µM* | i | -5% | 2%
O=C1/C(=C\c2cc(Br)cc(Br)c2O)SC(=S)N1Cc1ccccc1 | -30% | -16% | i | ? | 8% | 9.2µM*
Cc1ccc2cc(CN(CCN3CCCC3)C(=O)Nc3ccc(F)cc3)c(=O)[nH]c2c1C | 23µM* | ? | i | i | 0% | 24%
CC/C(=C/c1ccccc1)c1cccc2[nH]c3c(OC)cccc3c12 | ? | ? | ? | ? | 11% | 21µM*
CNc1cncc(-c2cc(OC)ccc2OC)n1 | -9% | -1% | i | i | / | /
COc1ccc(CNC(=O)CN(c2ccccc2OC)S(=O)(=O)c2ccc(C)cc2)cc1 | / | / | i | i | / | /
CCn1nc(NC(=O)Cc2ccc(OC)cc2)c2cc3cccc(C)c3nc21 | -3% | 12% | i | i | ? | 4.1µM*
Cc1ccc(/C=C2/NC(=O)N(c3ccccc3)C2=O)o1 | -4% | 6% | i | i | 1% | 14%
CC(=O)c1c(N2CCN(c3ccc(F)cc3)CC2)nc(=S)n(Cc2ccccc2)c1C | -18% | -25% | ? | 23µM* | ? | ?
CC1CCc2c(sc3ncnc(N4CCOCC4)c23)C1 (centres undefined) | ? | ? | 15µM* | i | 0% | 18%
COc1ccccc1C(=O)Nc1cc(Cl)ccc1-n1cncn1 | -2% | -10% | i | i | 3% | -2%
C#CCOCCOCCOCCNc1nc(N2CCN(C(=O)CCCCCCCCCCNC(=O)Cn3cc(C[C@@H](C)O)nn3)CC2)nc(N2CCN(C(=O)CCCCCCCCCCNC(=O)[C@@H]([C@H](C)CC)n3cc(CCCCCN)nn3)CC2)n1 | 18µM* | 23µM* | i | 23µM* | ? | ?
Cc1ccc(-c2nnn3c2nc(NCc2ccc4c(c2)OCO4)c2ccccc23)cc1 | / | / | i | i | / | /
COc1cccc(NC(=O)C2CCN(c3nc4ccccc4nc3C(F)(F)F)CC2)c1 | / | / | i | i | / | /
CCOC(=O)[C@]12CCC=C1N(Cc1cccc3ccccc13)C(=O)[C@H](CC(=O)NCc1cccc3ccccc13)C2 | -5% | 0% | ? | i | / | /
COc1ccccc1NC(=O)N1CCN(c2ccc3nnc(-c4ccc(F)cc4)n3n2)CC1 | 26µM* | ? | ? | i | -1% | 15%
CCOc1ccc(NC(=O)CN2CCN(c3ccccc3C)CC2)cc1S(=O)(=O)N1CCCC1 | -2% | -2% | 4.1µM* | i | 0% | -4%
CC(C)(C)c1ccc(CN2N=C(/C=C/c3ccccc3)CCC2=O)cc1 | ? | ? | i | i | ? | 21µM*
COc1cccc(Nc2nc(C)nc3c2oc2ccccc23)c1 | -10% | ? | i | i | 5% | ?
SMILES | HT1080-NT tox | HT1080 IDH1KD tx | KB-V1 cytotox | KB-3-1 tox | SW480 rereplic | MCF10A rerep
Cc1nn(-c2ccccc2)c2c1N(CCCC(=O)NCc1ccc(Cl)cc1)C(=O)CS2 | / | / | i | i | / | /
CC(C)NCC(=O)NC12CC3CC(CC(C3)C1)C2 | 2% | 6% | 21µM* | i | -14% | 4%
Cc1cc(C)c2cc(C#N)c(NCCNC(=S)NCCCN3CCOCC3)nc2c1 | -1% | 0% | i | i | ? | ?
CCN(c1ccccc1)S(=O)(=O)c1ccc(OC)c(NC(=O)CNC)c1 | -27% | -3% | ? | ? | 29% | 8.2µM*
Clc1ccccc1-c1nc2nc3ccccc3nc2n1-c1ccc2c(c1)OCO2 | 4% | 0% | 9.2µM* | i | 2% | ?
O=C1NC(=S)S/C1=C\c1cccc([N+](=O)[O-])c1 | -22% | -27% | ? | ? | ? | 18µM*
C=C(C)COc1ccc(-c2nc(N)ncc2-c2ccc(Br)cc2)c(O)c1 | ? | -25% | ? | 21µM* | ? | 23µM*
CC1CN(CC(O)COc2ccc(C(C)C)cc2)CC(C)O1 (centres undefined) | -1% | 2% | i | i | -7% | 19%
Cc1cc(C)cc(-n2ccnc2SCC(=O)Nc2cccc3ccccc23)c1 | / | / | i | i | / | /
O=C(c1ccc(OC2CCN(Cc3ccccc3C(F)(F)F)CC2)cc1)N1CCCCC1 | -15% | ? | 16µM* | ? | ? | ?
Cc1cc(OCC(=O)Nc2ccc(C(=O)OC3CCCCC3)cc2)cc(C)c1Cl | / | / | i | i | / | /
COc1cccc2c1Oc1ncccc1N(C(=O)Nc1cccc(Cl)c1)C2 | / | / | i | i | / | /
N/C(Cc1ccc([N+](=O)[O-])cc1)=N\OC(=O)c1ccccc1Br | 15% | 15% | i | i | 0% | 0%
CCOC(=O)N1CCN(C(=O)c2cc(-c3ccncc3)nc3ccccc23)CC1 | ? | ? | ? | ? | 18µM* | ?
CC(=O)N1N=C(c2ccc(Cl)cc2)CC1c1ccc([N+](=O)[O-])cc1 (centres undefined) | 1% | 6% | i | i | ? | -16%
Oc1ccccc1/C=N/Nc1ccccc1 | ? | 9.2µM* | i | i | 3% | ?
CCOC(=O)c1cc(OC(=O)c2ccc(C)cc2)n(-c2ccccc2)n1 | / | / | i | i | / | /

High-throughput results from PubChem BioAssay.
